Test [1] addresses Thyrotropin-releasing hormone receptor (Homo sapiens) (UniProt P34981). Put plainly: qHTS for Small Molecule Agonists and Allosteric Enhancers of Human TRH Receptor: Validation Screen for Agonists (AID 493127;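 active means calcium activation more than 3 SD above the typical response in the agonist read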;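 further: intracellular calcium rise by fluo-8 fluorescence before TRH EC20 addition; 0% is about no effect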). As to conditions: TRH receptor agonist cell assay; at 2 µM; stronger effect = higher value. A digest of the protocol:
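Cells 2000/well, 10% FCS, 18 h 33.5C/5% CO2 → fluo-8 Ca dye, RT 30 min–1.5 h → FDSS baseline 10 × 1 s → compound added → 230 cycles (1 s/cycle) agonist mode. TRH controls.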
On the technique in general: qHTS replaces the single test concentration by a dilution series.

Test [2] is described as follows: Nrf2 qHTS screen for inhibitors: Validation (AID 493153; active means well fitted inhibition curve with a large enough effect in the main read-out, with a control signal flat, not every such curve was filed as active). As to conditions: A549 ARE-Fluc reporter, 18-24 h; Potency: luciferase luminescence; viability change: measured here: cytotoxicity max response; luciferase luminescence, at 46.1 µM (top of the series). A digest of the protocol: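 Luminescence from an ARE-firefly luciferase reporter in A549 cells gives Nrf2 inhibition; an earlier CellTiter-Fluor fluorescent read flags cytotoxicity. Cells in 5% FBS OPTI-MEM received compound dilution series for 18-24 h at 37°C.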

Test [3] can be described thus: qHTS for Inhibitors of Cell Surface uPA Generation: Validation Assay (AID 493164). Further: 0% is about no effect. As to conditions: mouse cells, plasminogen activation; series mostly up to 38.3 µM. A digest of the protocol: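 RAW 264.7 cells (4000/well) were plated overnight, then exposed for 18 h at 37 C, 5% CO2 to compounds in a 7-point 1:5 titration (2.45 nM–38.3 uM final). Intracellular ATP was read by ATP-Lite luminescence.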

The target in test [4] is Galactokinase (Homo sapiens) (UniProt P51570). Put plainly: qHTS Validation Assay for Inhibitors of Human Galactokinase (GALK) (AID 493189). Further: 0% is about no effect. As to conditions: purified human GALK enzyme activity, qHTS 7-point titration; series mostly up to 57.5 µM. The gist of the method:
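5 nM GALK / 100 uM galactose / 35 uM ATP, 20 mM HEPES pH8.0, 5 mM MgCl2, 60 mM NaCl, 1 mM DTT, 0.01% BSA (final). RT 1 h; Kinase-Glo Plus luminescence.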

The nature of test [5]: Validation screen for small molecules that induce DNA re-replication in SW480 colon adenocarcinoma cells (AID 504364). Further: 0% is about no effect. As to conditions: DNA re-replication phenotype (high-content imaging); series mostly up to 46.1 µM. A digest of the protocol: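 250 cells/well; compound pinned in; 48 hr, 37 C, 5% CO2; Hoechst added, 40 min; nuclear fluorescence imaged, 405 ex / 500-530 em; re-replication scored as increase in high-intensity nuclei.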

The target in test [6] is Peptidyl-prolyl cis-trans isomerase NIMA-interacting 1 (Homo sapiens) (UniProt Q13526). Put plainly: qHTS Validation Assay to Find Inhibitors of Pin1 (AID 504536; active means well fitted inhibition curve with a large enough effect in the polarisation, with a control signal flat, not every such curve was filed as active; the % refers to the polarisation;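 further: 0% = full Pin1 enzyme wells and -100% = no-enzyme wells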). As to conditions: Pin1 fluorescence polarization peptide binding assay; series mostly up to 57.5 µM. The gist of the method: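 Fluorescence polarization competition: compounds (titration) displace HiFluor-488-labeled Pin1-1b peptide from Pin1 (0.3 uM final) in pH 7.5 HEPES buffer with DTT, 10 min at room temperature; %Activity normalized to no-enzyme wells, curves fitted.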
Peptidyl-prolyl cis-trans isomerase NIMA-interacting 1 (Homo sapiens), sequence (Q13526 whole entry, looked up): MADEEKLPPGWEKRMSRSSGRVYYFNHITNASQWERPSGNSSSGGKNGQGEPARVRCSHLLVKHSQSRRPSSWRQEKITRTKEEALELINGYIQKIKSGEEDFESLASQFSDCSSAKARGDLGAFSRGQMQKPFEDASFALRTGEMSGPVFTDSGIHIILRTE

In test [7] the target is Phosphoglycerate kinase, glycosomal (Trypanosoma brucei brucei) (UniProt P07378). The experiment in a line: qHTS Validation Assay to Find Inhibitors of Phosphoglycerate Kinase (AID 504547).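 Further: control wells lack PGK and mark full inhibition.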 The following applies: enzymatic PGK inhibition, coupled luminescence read-out; series mostly up to 57.5 µM. A digest of the protocol:
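PGK activity was coupled to GAPDH (100nM final), which generates the unstable substrate 1,3-bisphosphoglycerate in-well. Reactions ran 60 minutes at room temperature in 100mM TEA pH 7.6, 5mM MgCl2, 0.01% Tween-20, then Kinase-Glo Plus luminescence was read.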

The target in test [8] is phosphoglycerate mutase (Leishmania major) (UniProt Q4Q090). Put plainly: qHTS Validation Assay to Find Inhibitors of Phosphoglycerate Mutase (AID 504548). Further: on the % scale 0 is the no-effect control and ±100 the full control effect. As to conditions: biochemical enzyme activity; series mostly up to 57.5 µM. The gist of the method: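 Lm PGAM 1.25nM final; 100 mM TEA pH 7.6, 5 mM MgCl2, 0.01% Tween-20; 45 min RT; Kinase-GloPlus, 10 min; end-point luminescence. Enzyme-free wells as negative controls.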
phosphoglycerate mutase (Leishmania major), sequence (Q4Q090 1-553): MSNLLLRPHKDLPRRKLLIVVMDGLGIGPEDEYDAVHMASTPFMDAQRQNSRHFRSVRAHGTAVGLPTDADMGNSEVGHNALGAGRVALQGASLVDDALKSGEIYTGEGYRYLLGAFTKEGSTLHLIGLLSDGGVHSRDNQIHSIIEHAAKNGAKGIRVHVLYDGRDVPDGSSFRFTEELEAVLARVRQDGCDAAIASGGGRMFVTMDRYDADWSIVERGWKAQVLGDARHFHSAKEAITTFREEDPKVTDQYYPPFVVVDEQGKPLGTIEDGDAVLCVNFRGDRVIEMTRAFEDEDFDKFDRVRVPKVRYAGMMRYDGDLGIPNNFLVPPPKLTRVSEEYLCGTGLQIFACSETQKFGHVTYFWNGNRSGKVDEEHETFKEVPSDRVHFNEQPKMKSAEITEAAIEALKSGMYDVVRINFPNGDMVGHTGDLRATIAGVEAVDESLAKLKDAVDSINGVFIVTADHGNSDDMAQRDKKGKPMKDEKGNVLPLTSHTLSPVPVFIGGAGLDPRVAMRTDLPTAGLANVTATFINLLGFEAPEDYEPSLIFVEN

In test [9] the target is Ubiquitin carboxyl-terminal hydrolase 1 (Homo sapiens) (UniProt O94782). The experiment in a line: Inhibitors of USP1/UAF1: Pilot qHTS (AID 504865).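 Further: rhodamine fluorescence freed from ubiquitin-rhodamine substrate followed over time; top concentration of the series differs between compounds; on the % scale 0 is the no-effect control and ±100 the full control effect; nearly all actives have a fitted effect of over 35% in size.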 As to conditions: purified USP1/UAF1, Ub-rhodamine cleavage fluorescence; series mostly up to 114 µM. The gist of the method:
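In 50mM HEPES pH 7.8 containing 0.5mM EDTA, 1mM TCEP, 0.1 mg/ml BSA and 0.01% Tween-20, 1nM USP1/UAF1 is exposed to compound for 15 min, then Ub-Rho (150nM final) is added and fluorescence is read over time.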

Test [10] in a line: qHTS for Inhibitors of ATXN expression: Validation of Cytotoxic Assay (AID 588349). Further: on the % scale 0 is the no-effect control and ±100 the full control effect. The following applies: cytotoxicity counter-screen for ATXN expression inhibitors, cell viability; series mostly up to 57.1 µM. A digest of the protocol: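 Read-out: ATP-based luminescence (CellTiter Glo) reflecting viability of HEK293 cells after 72 hr incubation at 37 degrees C with a concentration series of each compound.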

The nature of test [11]: qHTS for Inhibitors of ATXN expression: Validation (AID 588378). Further: on the % scale 0 is the no-effect control and ±100 the full control effect; nearly all actives have a fitted effect of over 75% in size. The following applies: cell-based ATXN2 expression reporter assay, luminescence; series mostly up to 57.1 µM. The gist of the method: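 Compounds were pinned onto attached HEK293 cells carrying an ATXN2-firefly luciferase construct and incubated 24 hrs at 37 degrees C. Each well then received a fluorescent viability reagent followed by luciferase substrate for end-point luminescence.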

In test [12] the target is Estrogen receptor (Homo sapiens) (UniProt P03372). The experiment in a line: qHTS assay for small molecule agonists of estrogen receptor alpha signaling (AID 588514; calls by dose curve;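 further: 0% = vehicle only and 100% = reference agonist; nearly all actives have a fitted effect of over 70% in size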). The following applies: ER-alpha-UAS-bla HEK293, beta-lactamase ratio, 18 h; series mostly up to 76.8 µM. A digest of the protocol: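 Cells were plated at 5000/well, incubated 4 hrs at 37 C, dosed with compound titration series, incubated 18 hrs at 37 C, loaded with CCF4 dye for 2 hrs at RT, then fluorescence was read.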
Estrogen receptor (Homo sapiens), sequence (P03372 whole entry, looked up): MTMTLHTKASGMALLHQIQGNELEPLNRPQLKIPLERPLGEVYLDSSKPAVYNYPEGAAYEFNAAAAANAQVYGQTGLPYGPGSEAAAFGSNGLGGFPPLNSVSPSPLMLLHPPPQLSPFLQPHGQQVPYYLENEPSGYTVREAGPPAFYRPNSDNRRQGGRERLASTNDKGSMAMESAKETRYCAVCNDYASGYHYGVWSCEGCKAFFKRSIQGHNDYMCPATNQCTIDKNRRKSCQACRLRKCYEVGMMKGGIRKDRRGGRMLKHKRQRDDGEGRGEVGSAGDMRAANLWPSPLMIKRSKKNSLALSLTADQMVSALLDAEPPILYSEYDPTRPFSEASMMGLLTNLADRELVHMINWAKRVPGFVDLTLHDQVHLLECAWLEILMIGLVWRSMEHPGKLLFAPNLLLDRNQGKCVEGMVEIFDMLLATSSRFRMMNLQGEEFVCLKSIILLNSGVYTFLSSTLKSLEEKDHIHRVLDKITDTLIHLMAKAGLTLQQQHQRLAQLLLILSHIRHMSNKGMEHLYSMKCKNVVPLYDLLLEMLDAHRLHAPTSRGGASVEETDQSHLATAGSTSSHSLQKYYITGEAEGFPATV

Test [13] deals with Glucocorticoid receptor (Homo sapiens) (UniProt P04150). Put plainly: qHTS assay for small molecule agonists of glucocorticoid receptor signaling (AID 588532; active means well fitted curve in the direction sought with a large enough effect in the signal ratio, with a control signal flat; the % refers to the signal ratio;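 further: 100% = dexamethasone at 0.1 µM and 0% = DMSO only wells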). As to conditions: HeLa MMTV-bla, beta-lactamase ratio, agonist, 18 h; activation: stronger effect = higher value, percent of dexamethasone control, DMSO zero. The gist of the method:
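HeLa GRE-bla reporter cells; 18 h compound exposure at 37 C; 2 h CCF4 loading at room temperature; fluorescence at 460 and 530 nm; EC50 by Hill equation.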

For test [14] the target is unchanged. The experiment in a line: qHTS assay for small molecule antagonists of glucocorticoid receptor signaling (AID 588533; active means well fitted inhibition curve with a large enough effect in the signal ratio, with a control signal flat, not every such curve was filed as active; the % refers to the signal ratio;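 further: cells stimulated with 2 nM dexamethasone as agonist; potency means the concentration at half of the fitted maximal effect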). As to conditions: HeLa MMTV-bla, GRE beta-lactamase ratio, antagonist mode, 18 h; series mostly up to 76.8 µM. A digest of the protocol: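 Antagonist-mode qHTS: compound titrations added to GRE-bla HeLa cells, then dexamethasone 2 nM final; 18 h, 37 C. CCF4 FRET fluorescence normalized to dexamethasone and DMSO; IC50 from Hill fit.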

Test [15] in a line: qHTS assay for small molecule antagonists of peroxisome proliferator-activated receptor delta signaling (AID 588535; active means well fitted inhibition curve with a large enough effect in the signal ratio, with a control signal flat, not every such curve was filed as active; the % refers to the signal ratio;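 on max response: cells co-treated with a PPAR-delta agonist as stimulator during compound exposure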). The following applies: HEK293T PPARd-UAS-bla, beta-lactamase FRET ratio, 18 h; 460 nm channel. A digest of the protocol:
(§1)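 Antagonist-mode beta-lactamase reporter (GeneBLAzer PPAR-delta-UAS-bla) in HEK293T cells, 2% charcoal/dextran FBS, 4000 cells/well. Compound titrations, 18 h at 37 C; CCF4 ratio read, IC50 and efficacy from Hill fits.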

Test [16] has as its target Peroxisome proliferator-activated receptor delta (Homo sapiens) (UniProt Q03181). Described as above. As to conditions: HEK293T PPARd-UAS-bla, beta-lactamase FRET ratio, 18 h; series mostly up to 76.7 µM. The gist of the method: as §1
Test [17] deals with Estrogen receptor (Homo sapiens) (UniProt P03372). Put plainly: qHTS assay for small molecule antagonists of estrogen receptor alpha signaling (AID 588513; active means well fitted curve in the direction sought with a large enough effect in the signal ratio, with a control signal flat, not every such curve was filed as active; the % refers to the signal ratio; further: on the % scale 0 is the no-effect control and ±100 the full control effect). As to conditions: ER-alpha-UAS-bla HEK293, beta-lactamase ratio, antagonist mode; series mostly up to 76.9 µM. A digest of the protocol:
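Fluorescence from CCF4 substrate after 2 h at room temperature gave reporter activity; cells had been exposed to compound and 0.5nM 17-beta-estradiol for 18 h at 37 C. Hill-equation fitting yielded IC50 and maximal response.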

The target of test [18] is Bile acid receptor (Homo sapiens) (UniProt Q96RI1). Put plainly: qHTS assay for small molecule antagonists of farnesoid X receptor signaling (AID 588526; calls by dose curve; further: on the % scale 0 is the no-effect control and ±100 the full control effect). The following applies: HEK293T FXR-UAS-bla, beta-lactamase ratio, antagonist mode; series mostly up to 76.7 µM. The gist of the method:
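Antagonist mode: titrated compounds tested against chenodeoxycholic acid stimulation (normalized to 50 uM CDCA and DMSO) in GeneBLAzer HEK293T cells for 16 h. Beta-lactamase read by CCF4 fluorescence; IC50 from Hill fits.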

Inconclusive results are not listed. Calls of active or inactive are those of the source. Unless noted, the call rests on the fitted dose curve; in most records, active means well fitted curve in the direction sought with a large enough effect; inconclusive means small, poorly fitted or top-dose-only effect, or another doubt; inactive means no such curve, though single readings can be large; an effect the other way counts as inactive or inconclusive.

The values below come from PubChem BioAssay (NCATS).

Galactokinase (Homo sapiens), sequence (P51570 whole entry, looked up): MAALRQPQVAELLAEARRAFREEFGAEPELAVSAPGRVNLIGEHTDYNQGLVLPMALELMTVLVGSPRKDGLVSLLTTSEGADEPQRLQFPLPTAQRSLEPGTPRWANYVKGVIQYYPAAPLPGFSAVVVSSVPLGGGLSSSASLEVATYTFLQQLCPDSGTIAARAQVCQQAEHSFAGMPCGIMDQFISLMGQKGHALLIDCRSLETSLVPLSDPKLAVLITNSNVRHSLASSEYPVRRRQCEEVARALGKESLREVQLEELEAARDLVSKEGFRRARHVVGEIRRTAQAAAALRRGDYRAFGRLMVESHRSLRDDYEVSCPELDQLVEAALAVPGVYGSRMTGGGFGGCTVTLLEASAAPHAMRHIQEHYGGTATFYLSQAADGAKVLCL
Ubiquitin carboxyl-terminal hydrolase 1 (Homo sapiens), sequence (O94782 whole entry, looked up): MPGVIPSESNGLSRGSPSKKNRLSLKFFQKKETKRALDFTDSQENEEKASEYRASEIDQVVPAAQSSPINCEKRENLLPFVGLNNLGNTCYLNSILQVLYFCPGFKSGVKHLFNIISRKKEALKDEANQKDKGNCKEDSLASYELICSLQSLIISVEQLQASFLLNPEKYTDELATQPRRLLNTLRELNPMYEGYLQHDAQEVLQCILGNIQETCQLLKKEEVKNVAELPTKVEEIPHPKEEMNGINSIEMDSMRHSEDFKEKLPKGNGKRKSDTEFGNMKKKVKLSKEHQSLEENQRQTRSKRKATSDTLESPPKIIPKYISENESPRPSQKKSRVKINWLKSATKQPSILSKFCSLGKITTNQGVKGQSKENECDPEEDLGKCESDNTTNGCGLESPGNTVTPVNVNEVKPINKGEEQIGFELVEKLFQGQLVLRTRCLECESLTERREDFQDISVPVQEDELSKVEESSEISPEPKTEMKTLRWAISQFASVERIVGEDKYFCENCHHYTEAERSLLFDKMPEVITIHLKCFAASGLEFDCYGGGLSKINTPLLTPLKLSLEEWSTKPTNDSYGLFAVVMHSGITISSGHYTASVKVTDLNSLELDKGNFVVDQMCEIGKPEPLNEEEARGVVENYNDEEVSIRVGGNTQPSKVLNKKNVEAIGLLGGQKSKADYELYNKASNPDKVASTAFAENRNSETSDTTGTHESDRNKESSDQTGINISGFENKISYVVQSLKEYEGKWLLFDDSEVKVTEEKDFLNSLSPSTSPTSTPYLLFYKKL
Phosphoglycerate kinase, glycosomal (Trypanosoma brucei brucei), sequence (P07378 whole entry, looked up): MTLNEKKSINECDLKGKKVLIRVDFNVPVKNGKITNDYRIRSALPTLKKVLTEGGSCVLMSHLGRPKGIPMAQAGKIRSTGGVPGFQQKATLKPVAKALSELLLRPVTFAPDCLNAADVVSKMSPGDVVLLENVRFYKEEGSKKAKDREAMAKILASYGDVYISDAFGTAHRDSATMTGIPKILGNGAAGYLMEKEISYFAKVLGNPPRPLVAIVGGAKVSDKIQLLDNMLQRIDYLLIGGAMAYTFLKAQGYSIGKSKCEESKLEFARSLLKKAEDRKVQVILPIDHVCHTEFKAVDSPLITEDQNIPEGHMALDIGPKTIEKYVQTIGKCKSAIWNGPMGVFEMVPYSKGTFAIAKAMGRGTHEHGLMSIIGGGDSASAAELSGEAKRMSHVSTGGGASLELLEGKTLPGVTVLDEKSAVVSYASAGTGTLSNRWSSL
Thyrotropin-releasing hormone receptor (Homo sapiens), sequence (P34981 whole entry, looked up): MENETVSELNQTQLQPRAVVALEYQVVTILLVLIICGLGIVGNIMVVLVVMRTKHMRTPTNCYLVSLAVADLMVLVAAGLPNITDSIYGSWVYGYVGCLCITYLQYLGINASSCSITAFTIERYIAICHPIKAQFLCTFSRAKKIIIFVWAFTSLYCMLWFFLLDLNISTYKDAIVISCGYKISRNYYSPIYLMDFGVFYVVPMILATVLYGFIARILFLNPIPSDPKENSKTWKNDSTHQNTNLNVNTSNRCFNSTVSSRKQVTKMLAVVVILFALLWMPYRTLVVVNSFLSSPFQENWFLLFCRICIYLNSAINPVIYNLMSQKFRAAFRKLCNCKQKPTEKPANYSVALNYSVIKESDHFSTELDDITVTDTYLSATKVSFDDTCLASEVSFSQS
Peroxisome proliferator-activated receptor delta (Homo sapiens), sequence (Q03181 whole entry, looked up): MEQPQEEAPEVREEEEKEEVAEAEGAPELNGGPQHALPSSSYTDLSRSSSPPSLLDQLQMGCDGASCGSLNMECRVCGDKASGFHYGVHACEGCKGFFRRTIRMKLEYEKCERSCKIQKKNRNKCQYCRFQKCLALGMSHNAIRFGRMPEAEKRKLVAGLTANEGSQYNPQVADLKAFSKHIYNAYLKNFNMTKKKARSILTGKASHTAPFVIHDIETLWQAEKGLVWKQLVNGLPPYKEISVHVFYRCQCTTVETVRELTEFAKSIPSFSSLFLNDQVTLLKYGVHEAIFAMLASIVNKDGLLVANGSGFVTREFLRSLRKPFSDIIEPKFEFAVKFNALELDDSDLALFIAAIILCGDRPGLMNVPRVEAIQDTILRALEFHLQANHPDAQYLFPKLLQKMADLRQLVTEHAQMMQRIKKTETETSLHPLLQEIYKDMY
Glucocorticoid receptor (Homo sapiens), sequence (P04150 whole entry, looked up): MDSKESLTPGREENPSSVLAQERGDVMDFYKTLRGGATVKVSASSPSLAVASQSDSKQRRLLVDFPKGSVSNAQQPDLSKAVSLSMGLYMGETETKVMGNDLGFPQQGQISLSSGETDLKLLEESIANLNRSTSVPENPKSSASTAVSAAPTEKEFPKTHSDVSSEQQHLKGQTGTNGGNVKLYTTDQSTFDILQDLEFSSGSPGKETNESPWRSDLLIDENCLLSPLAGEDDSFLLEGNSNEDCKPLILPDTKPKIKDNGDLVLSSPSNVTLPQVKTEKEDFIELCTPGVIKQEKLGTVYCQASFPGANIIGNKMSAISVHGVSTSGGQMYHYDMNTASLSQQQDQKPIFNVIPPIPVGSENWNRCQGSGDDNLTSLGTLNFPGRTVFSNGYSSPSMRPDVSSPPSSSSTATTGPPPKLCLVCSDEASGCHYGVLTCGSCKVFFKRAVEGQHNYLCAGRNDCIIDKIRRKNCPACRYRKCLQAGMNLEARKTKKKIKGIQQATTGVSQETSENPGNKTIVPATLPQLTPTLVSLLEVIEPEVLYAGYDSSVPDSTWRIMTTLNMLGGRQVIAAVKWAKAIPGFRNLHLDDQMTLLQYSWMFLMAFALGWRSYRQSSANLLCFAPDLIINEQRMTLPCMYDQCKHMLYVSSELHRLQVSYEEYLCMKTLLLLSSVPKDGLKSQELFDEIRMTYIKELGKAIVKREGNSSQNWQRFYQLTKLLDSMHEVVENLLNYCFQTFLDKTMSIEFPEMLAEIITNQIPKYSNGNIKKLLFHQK

For `N[C@@H](COP(=O)(O)O)C(=O)O`, in test [1], the activation was 1% (inactive). In addition, the Potency entry in test [2], in test [9], in test [10] and in [11] was “inactive” in each case. In test [2], the viability change came out at 6.46%. The compound was classed as inactive in test [3], in [4], in test [5], in test [6], in test [7] and in test [8].
Take `C[C@]12CCC(=O)C=C1CC[C@@H]1[C@@H]2C(=O)C[C@@]2(C)[C@H]1CC[C@]2(O)C(=O)CO`: the activation is -0.125% (inactive) in test [1] and -0.667% (inactive) in test [13]. For the same compound, the Potency result in test [2], in [9], in test [10], in test [11] and in test [12] was “inactive” throughout. In addition, the viability change in [2] turned out to be 8.98%. In addition, the compound was called inactive in [3], in [4], in [5], in test [6], in [7] and in [8]. For the same compound, in test [16], the outcome was inactive. In addition, the Potency in test [14] is 28.2 µM (active). Also, in test [15], the max response is 10.6%.
For the compound `CNC1(C)C2CCC(C2)C1(C)C` (configuration not stated), the activation in test [1] was 0.375% (inactive). In addition, the Potency result in test [2], in test [9], in test [10] and in test [11] was “inactive” each time. Besides, the viability change in test [2] was 3.39%. Besides, the compound was called inactive in test [3], in [4], in test [5], in test [6], in test [7] and in [8].
For `NC(N)=N/N=C/c1c(Cl)cccc1Cl`, the activation in [1] is -6.19% (inactive). The Potency entry in test [2] and in [9] was “inactive” each time. Moreover, in test [2], the viability change turned out to be 6.68%. The call in [3], in [4], in test [5], in test [6], in test [7] and in [8] was inactive.
On to `CCCNC(C)C(=O)Nc1ccccc1C` (configuration not stated), for which the activation in [1] is 1.5% (inactive). The Potency result in test [2], in test [9] and in test [11] was “inactive” each time. Besides, in test [2], the viability change is -6.89%. Further, the call in [3], in [4], in test [5], in test [6], in [7] and in test [8] was inactive.
For `Cc1nnc(SCC2=C(C(=O)O)N3C(=O)[C@@H](NC(=O)Cn4cnnn4)[C@H]3SC2)s1`, the activation in test [1] was 1.12% (inactive). The Potency result in test [2], in test [9] and in test [11] was “inactive” each time. The viability change in [2] is -1.79%. Besides, the call in [3], in test [4], in test [5], in test [6], in test [7] and in test [8] was inactive.
As to `CCC(=O)c1ccc2c(c1)N(CCCN(C)C)c1ccccc1S2`, the activation in test [1] was 1.56% (inactive). In addition, the Potency result in test [2] and in test [9] was “inactive” in each case. The viability change in [2] was -14.9%. For the same compound, the compound was classed as inactive in test [3], in test [4], in test [5], in [6], in test [7] and in test [8].
Turning to `O=c1[nH]c(=O)n([C@H]2C[C@H](O)[C@@H](CO)O2)cc1Br`, the activation in [1] was 1% (inactive). Moreover, the Potency result in test [2], in [9], in [10], in [11] and in test [12] was “inactive” each time. In addition, in test [2], the viability change came to 1.73%. In addition, the result in test [3], in [4], in test [5], in test [6], in [7] and in test [8] was inactive. Besides, the outcome in test [17], in [18] and in test [16] was inactive. Besides, the max response in test [15] is -1.7%.
As to `C[N+](C)(C)CCOC(=O)CCC(=O)OCC[N+](C)(C)C`, the activation in test [1] is 0.188% (inactive). Besides, the Potency result in test [2], in [9], in test [10] and in [11] was “inactive” each time. Further, in test [2], the viability change was found to be 0.0745%. The compound was called inactive in test [3], in test [4], in [5], in test [6], in [7] and in [8].
